SMILES strings stand for the structures. Activity calls are given as the source filed them. No rule for the calls is given here.

Dual specificity protein kinase CLK1 (Homo sapiens), sequence (P49759 whole entry, looked up): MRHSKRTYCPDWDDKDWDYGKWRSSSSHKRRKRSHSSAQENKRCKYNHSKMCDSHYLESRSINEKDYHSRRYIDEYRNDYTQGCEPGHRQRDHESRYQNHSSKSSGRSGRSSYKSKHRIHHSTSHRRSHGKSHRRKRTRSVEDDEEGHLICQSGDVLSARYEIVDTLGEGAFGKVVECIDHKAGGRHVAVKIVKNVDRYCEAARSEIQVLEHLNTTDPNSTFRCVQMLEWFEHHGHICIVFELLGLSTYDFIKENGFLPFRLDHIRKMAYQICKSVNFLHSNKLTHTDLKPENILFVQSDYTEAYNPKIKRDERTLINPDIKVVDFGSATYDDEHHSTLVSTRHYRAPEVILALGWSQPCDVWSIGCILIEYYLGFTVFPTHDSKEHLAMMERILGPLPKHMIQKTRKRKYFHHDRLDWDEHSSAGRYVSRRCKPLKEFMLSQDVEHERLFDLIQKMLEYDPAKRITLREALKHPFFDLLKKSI

The first assay concerns the target Dual specificity protein kinase CLK1 (Homo sapiens) (UniProt P49759). Briefly: CLK1 binders by thermal stabilization, biophysical, recombinant human kinase, DSF (AID 382). The settings on record: at 10 µM, protein 1.7 µM, buffer 10 mM HEPES, pH 7.5, NaCl 150 mM, with 50 µM L-Arg/L-Glu (1:1), stronger effect = higher value.
Turning to `COc1ccc(C(=O)c2sc(Nc3cccc(C(F)(F)F)c3)nc2N)cc1`, the Tm shift is 3.7 Celsius (active).
Still for that read-out and setting: in the case of `Nc1nc(Nc2ccc(F)cc2)sc1C(=O)c1ccccc1` it was 3.3 Celsius (active); in that of `Nc1nc(Nc2cccc(Cl)c2)sc1C(=O)c1ccc(F)cc1`, 4 Celsius (active).
In the case of `Nc1nc(Nc2ccccc2)sc1C(=O)c1ccc(F)cc1`, the Tm shift was 3.2 Celsius (active).
The same measure, in the same setting: in the case of `COc1ccc(Nc2nc(N)c(C(=O)c3ccc(Cl)cc3)s2)cc1` it was 4.4 Celsius (active).

Staying with this assay, now noted: at 10 µM, protein 2 µM, buffer 10 mM HEPES, NaCl 150 mM, stronger effect = higher value.
As for `NCCCn1cc(C2=C(c3c[nH]c4ccccc34)C(=O)NC2=O)c2ccccc21`, the Tm shift is 8.48 Celsius (active).
Still for that read-out and setting: in the case of `COc1cc(/C=C/C(=O)CC(=O)/C=C/c2ccc(O)c(OC)c2)ccc1O` it was 9.16 Celsius (active).
On the same count and under the same terms, in the case of `COc1cc2ncnc(Nc3cccc(O)c3)c2cc1OC` it was 4.15 Celsius (active); in that of `Cc1c(O)cc(O)c2c1OC(c1ccc(O)c(O)c1)C(=O)C2=O` (centres undefined), 4.98 Celsius (active); in that of `O=C1NC(=O)C(c2c[nH]c3ccccc23)=C1c1c[nH]c2ccccc12`, 4.13 Celsius (active).
For `O=Nc1c(-c2c(O)[nH]c3ccc(I)cc23)[nH]c2ccccc12`, the Tm shift was 5.14 Celsius (active).
The same measure, in the same setting: in the case of `O=c1cc(-c2ccc(O)c(O)c2)oc2cc(O)cc(O)c12` it was 5.77 Celsius (active).
Same read-out and setting: in the case of `O=c1cc(-c2ccc(O)cc2)oc2cc(O)cc(O)c12` it was 5.94 Celsius (active).
With `O=Nc1c(-c2c(O)[nH]c3ccccc23)[nH]c2ccccc12`, the Tm shift is 3.59 Celsius (active).
`COc1cc(O)c2c(c1)oc(=O)c1c3cc(O)c(O)cc3oc21`: the Tm shift is 3.2 Celsius (active).
On to `Brc1c(Br)c(Br)c2n[nH]nc2c1Br`, for which the Tm shift is 3.97 Celsius (active).

Still in this assay, the particulars now being: at 10 µM, protein 2 µM, buffer 10 mM HEPES, pH 7.5, NaCl 150 mM, with 50 µM L-Arg/L-Glu (1:1), stronger effect = higher value.
Take `Fc1ccc(-c2cnc3ccc(NC4CCOCC4)nn23)cc1`: the Tm shift is 5.3 Celsius (active).
Still for that read-out and setting: in the case of `CC(C)[C@@H](CO)Nc1ccc2ncc(-c3cccc(Cl)c3)n2n1` it was 3.9 Celsius (active); in that of `CCN(CC)CCNC(=O)c1c(C)[nH]c(/C=C2\C(=O)Nc3ccc(Cl)cc32)c1C`, 6.6 Celsius (active); in that of `COc1cccc(-c2cnn3ccc(Nc4cccc(Cl)c4)nc23)c1`, 6 Celsius (active).
Same read-out and setting: in the case of `COCCNc1ccc2ncc(-c3cccc(C(N)=O)c3)n2n1` it was 3.9 Celsius (active); in that of `COCCNc1ccc2ncc(-c3cccc(Cl)c3)n2n1`, 3.6 Celsius (active).
Same read-out and setting: in the case of `NS(=O)(=O)c1ccc(Nc2nc(OCC3CCCCC3)c3[nH]cnc3n2)cc1` it was 3.9 Celsius (active); in that of `CNC(=O)c1cc(Oc2ccc(NC(=O)Nc3ccc(C)c(C(F)(F)F)c3)cc2)ccn1`, 4.9 Celsius (active).
As for `Nc1ccc(-c2cnn3ccc(Nc4cccc(Cl)c4)nc23)cc1`, the Tm shift was 5.8 Celsius (active).
The same measure, in the same setting: in the case of `Clc1ccc(-c2cnc3ccc(NC4CCOCC4)nn23)cc1` it was 5.7 Celsius (active); in that of `CCC(CO)Nc1ccc2ncc(-c3cccc(C(C)=O)c3)n2n1` (centres undefined), 6.1 Celsius (active); in that of `CCC(CO)Nc1ccc2ncc(-c3cccc(OC(F)(F)F)c3)n2n1` (centres undefined), 5.3 Celsius (active).
Same read-out and setting: in the case of `CC(C)[C@@H](CO)Nc1ccc2ncc(-c3cccc(OC(F)(F)F)c3)n2n1` it was 4.6 Celsius (active); in that of `CC(=O)c1cccc(-c2cnc3ccc(NC4CCOCC4)nn23)c1`, 5.2 Celsius (active); in that of `N#Cc1ccc(-c2cnc3ccc(NC4CCOCC4)nn23)cc1`, 7.2 Celsius (active).

The same assay, now with this note: at 10 µM, protein 2 µM, buffer 10 mM HEPES, pH 7.5, NaCl 150 mM, with 50 mM Arg/Glu, stronger effect = higher value.
With `Cn1cc(/C=C2\C(=O)Nc3ccc(S(N)(=O)=O)cc32)c2ccccc21`, the Tm shift is 3.6 Celsius (active).
Still for that read-out and setting: in the case of `CC(O)(O)C1(O)C[C@@H]2O[C@@]1(C)n1c3ccccc3c3c4c(c5c6ccccc6n2c5c31)C(=O)NC4` (some centres undefined) it was 5.1 Celsius (active); in that of `CC(C)(C)c1nc2c3cc[nH]c(=O)c3c3cc(F)ccc3c2[nH]1`, 3.6 Celsius (active).

The values are drawn from PubChem BioAssay AID382 (SGCOxCompounds, 2006).
